Compound activity (PubChem)
Vif-A3F inh: blocks the Vif interaction with APOBEC3F; AID 602313; 0.2% of 390,000 active; Potency, µM (series often up to 46.1 µM), for inactives: top-dose activity, negative = active; HeLa A3F-eYFP + Vif (tagged APOBEC3F with the HIV-1 protein that degrades it), YFP fluorescence increase; note: potency is the fitted concentration of half-maximal effect; % of control where 0% means no effect; nearly all actives have a fitted effect of over 65% in size
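HeLa cells stably expressing Vif plus C-terminally eYFP-tagged A3F were seeded, incubated overnight at 37 deg C, dosed with compound, incubated overnight again at 37 deg C. Yellow fluorescence (Ex 488/Em 500-530) reported blocked Vif-mediated A3F-eYFP degradation.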
Vif-A3G inh: Vif-A3G binding inhibition. HeLa A3G-eYFP + Vif (tagged APOBEC3G with the HIV-1 protein that degrades it), YFP fluorescence, overnight. 0.076% of 410,000 active. Q9HC16. Potency, µM (highest dose often 46.1 µM), without a hit: at the highest dose activity, negative = active, actives largely listed as inhibitors; note: potency is the fitted concentration of half-maximal effect; % is set by controls: 0 for no effect and ±100 for the full control effect; nearly all actives have a fitted effect of over 60% in size
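Read-out is eYFP fluorescence (Ex 488/Em 500-530) from Vif-expressing HeLa A3G-eYFP cells; more signal means A3G escaped Vif-mediated degradation. Cells plated overnight, compound pinned in, incubated overnight at 37 deg C.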
TSHR antagonist: blocks TSH signaling through the human TSH receptor. P16473. 0.2% of 330,000 active. TSHR-expressing cells, TSH-stimulated cAMP HTRF, 2 h; stronger effect = lower value. activity change, negative = inhibition, % at 11.5 µM;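 active = activity change below a set negative limit, meaning inhibition stronger than a set level, cut at about -70% in these data; inconclusive = activity change between two set negative limits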; note: % is set by controls: 0 for no effect and ±100 for the full control effect
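TSHR-expressing cells, 200/well, pre-treated with compound, then stimulated with EC80 TSH (4nM final) for 2 hours at 37 deg C. cAMP measured by competitive HTRF: anti-cAMP cryptate antibody in lysis buffer plus cAMP-d2, read after 30 minutes at room temperature.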
VDR inhibitor: blocks the human vitamin D receptor; VDR-SRC2-3 peptide fluorescence polarization, 2 h; Potency, µM, for inactives: max response, negative = inhibition, hits mostly inhibitors; 0.93% of 400,000 active; AID 504847; note: potency is the fitted concentration of half-maximal effect; % is set by controls: 0 for no effect and ±100 for the full control effect
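After 23 nl compound addition and a short centrifugation, plates sat for 2 hours at ambient temperature; polarization of fluorescence then indicated loss of VDR binding to peptide SRC2-3.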
PLK1 PBD block: inhibitors of human PLK1 polo-box domain binding | Plk1 PBD binding of FITC phosphopeptide, fluorescence polarization | Potency, µM, without a hit: max response, negative = inhibition, usual class: inhibitors | P53350 | 2.8% of 360,000 active; note: potency is the fitted concentration of half-maximal effect; series mostly up to about 57 µM; % is set by controls: 0 for no effect and ±100 for the full control effect; nearly all actives have a fitted effect of over 65% in size
Target sequence (P53350 whole entry, looked up, the tested form may be a part): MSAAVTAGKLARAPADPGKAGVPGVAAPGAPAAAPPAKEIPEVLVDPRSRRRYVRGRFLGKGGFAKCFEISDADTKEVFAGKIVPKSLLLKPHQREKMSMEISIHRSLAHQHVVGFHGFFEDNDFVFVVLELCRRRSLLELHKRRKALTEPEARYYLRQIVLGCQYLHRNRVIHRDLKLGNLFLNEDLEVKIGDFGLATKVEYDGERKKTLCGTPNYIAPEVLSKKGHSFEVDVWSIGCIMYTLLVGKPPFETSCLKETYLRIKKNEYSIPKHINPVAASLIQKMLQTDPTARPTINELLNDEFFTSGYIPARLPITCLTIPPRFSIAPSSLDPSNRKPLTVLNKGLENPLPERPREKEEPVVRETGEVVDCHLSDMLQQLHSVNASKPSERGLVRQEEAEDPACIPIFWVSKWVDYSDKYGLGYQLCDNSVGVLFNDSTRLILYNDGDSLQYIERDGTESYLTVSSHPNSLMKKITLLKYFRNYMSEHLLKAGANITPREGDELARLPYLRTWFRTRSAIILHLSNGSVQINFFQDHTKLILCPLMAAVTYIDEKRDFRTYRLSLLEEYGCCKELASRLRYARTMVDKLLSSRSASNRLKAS
An asterisk follows results filed as active; ? = inconclusive; · = not tested or not shown; ! = a repeat was not active. Most compounds without a hit are left out; they make up all but 3.1% or so of the library. Unless noted, calls come from the whole dose curve; as a rule, active = well fitted curve in the direction sought with a large enough effect; inconclusive = small, poorly fitted or top-dose-only effect, or another doubt; inactive = no such curve, though single readings can be large; an effect the other way counts as inactive or inconclusive.

SMILES	Vif-A3F inh	Vif-A3G inh	TSHR antagonist	VDR inhibitor	PLK1 PBD block
CN(C)c1nc(=S)nc(NCc2ccccc2)[nH]1	-23.7%	-0.5%	-85.0*	4.1%	-16.6%
COc1ccc(NC(=O)CSc2nc(-c3cc(OC)c(OC)c(OC)c3)[nH]c2-c2ccc(F)cc2)cc1	7.6%	-5.6%	·	12.1%	·
COc1ccc(CN2CCNC(=O)C2CC(=O)N(C)Cc2nccs2)cc1OC (configuration not stated)	-0.6%	-3.9%	9.4	17.3%	-3.7%
Cc1cc(C)cc(NC(=S)N(Cc2ccc(Cl)cc2)Cc2ccc(C(=O)O)cc2)c1	-0.2%	-0.1%	3.0	-19.6%	-7.6%
CC(=O)N1CCN(/[N+]([O-])=N/Oc2ccc([N+](=O)[O-])cc2[N+](=O)[O-])CC1	·	-11.6%	·	·	·
CCC(C)C(=O)Nc1nnc(CCc2ccccc2)s1 (configuration not stated)	4.9%	1.1%	35.9	?	23.8µM*
CCn1cc(SCC(=O)NCC2CCCO2)c2ccccc21 (configuration not stated)	2.2%	-0.1%	-6.5	-6.3%	7.52µM*
Nc1ccc(/C=C/c2ccc3cccnc3c2)cc1	·	-7.4%	·	·	·
CC(=O)c1ccc(N2C(=O)N(Cc3ccccc3C#N)c3ccccc3S2(=O)=O)cc1	-5.4%	-2.8%	·	0.9%	·
CC1=NOC(=O)/C1=C/c1ccc(-c2ccc(Cl)cc2)o1	·	·	-5.1	·	·
Cc1cc(C)n2c(SCC(=O)Nc3ccc(F)cc3)nnc2n1	7.8%	2.3%	29.4	?	21.2µM*
COc1ccc(C(=O)COC(=O)CN2C(=O)C3C4CCC(C4)C3C2=O)cc1 (configuration not stated)	3.7%	-0.5%	11.1	-19.6%	23.8µM*
O=S(=O)(c1ccc(Br)cc1)N1CCN(c2nc(-c3ccccc3)nc3ccccc23)CC1	·	0.3%	·	-5.5%	·
CCCn1c(=S)[nH]c2cc(Cl)ccc21	-10.3%	-4.7%	5.2	?	15µM*
COc1ccc[n+](CC(=O)c2ccc(F)cc2)c1	·	-0.7%	·	·	·
CC1CCCCC1NC(=O)c1cc2ccccc2o1 (configuration not stated)	-1.4%	-3.8%	-9.9	-18.4%	29.9µM*
Cc1cccc(NC(=S)NNc2cccc(Cl)c2)c1	-6.9%	-2.6%	-4.6	28.2µM*	26.7µM*
O=C(CCNc1ccccc1)c1cccc([N+](=O)[O-])c1	-3.3%	4.2%	10.1	89.1µM*	?
CC1=NN(c2ccc(Cl)cc2)C(=O)C1C(c1cccc(O)c1)c1c(C)[nH]n(-c2ccc(Cl)cc2)c1=O (configuration not stated)	6.3%	-10.7%	-6.8	79.4µM*	5.32µM*
COc1ccccc1-c1csc(N2CCC(C(N)=O)CC2)n1	·	·	-14.0	·	·
COc1ccc(NC(=O)C2CCN(C(=O)c3cccs3)CC2)c(OC)c1	-6.6%	0.2%	4.1	?	7.52µM*
Cc1ccccc1NC(=O)c1nc(SCc2ccccc2F)ncc1Cl	·	3.1%	·	·	·
CC(C(=O)c1ccccc1)[n+]1ccc(Cl)c2ccc(Cl)cc21 (configuration not stated)	·	-6.1%	·	·	·
O=C(O)C(c1ccccc1)N1C(=O)/C(=C\c2ccc(-c3ccccc3Cl)o2)SC1=S (configuration not stated)	?	-22.1%	16.0	50.1µM*	?
CCCCc1nc2cc(C(=O)N3CCCCC3CCNC(C)=O)ccc2o1 (configuration not stated)	3.1%	3.4%	17.6	?	23.8µM*
SMILES	Vif-A3F inh	Vif-A3G inh	TSHR antagonist	VDR inhibitor	PLK1 PBD block
Clc1ccc(OCc2nn3c(-c4ccco4)nnc3s2)cc1	6.3%	-0.1%	2.4	-19.3%	23.8µM*
CC(C)C[C@@H](CN1CCC[C@@H]1CN1C(=S)NC[C@@H]1Cc1ccccc1)N1C[C@H](Cc2ccc(O)cc2)N(CC2CCCCC2)C1=S	·	1.1%	·	·	0.6%
CC(=O)Nc1ccc(SC[C@H](Cc2ccccc2)N2CC[C@@H](N)CCC2=O)cc1	·	-0.5%	·	·	·
Cc1cc(F)ccc1S(=O)(=O)Nc1ncnc2sccc12	-3.0%	0.1%	14.8	-9.6%	21.2µM*
COc1ccc(NC(=O)c2cccc(C(=O)Nc3ccc(OC)cc3)n2)cc1	·	·	0.3	·	·
O=C(Nc1cnn(Cc2ccc(Cl)cc2Cl)c1)c1noc2c1CCc1ccccc1-2	-7.8%	3.5%	·	-7.7%	·
CCCOc1ccc(C(=O)Nc2nc(C)c(Cc3ccc4c(c3)OCO4)s2)cc1	-1.0%	-16.7%	-0.9	-24.8%	-25.5%
NC(N)=NC(N)=Nc1ccc(O)cc1	-0.3%	0.3%	20.1	-26.3%	-1.7%
CC(=NCCc1ccccc1)C1=C(O)CSC1=O	-5.9%	-1.9%	-0.1	?	11.9µM*
CCn1c(CC(=O)Nc2ccc(F)cc2)nnc1SCC(=O)N1CCOCC1	-5.5%	1.5%	-5.6	18.5%	29.9µM*
CC(=O)Nc1ccc(S(=O)(=O)NC(C)c2ccncc2)cc1 (configuration not stated)	-3.0%	1.0%	-0.4	-17.6%	1.0%
COC(=O)CCC(=O)OC1(C)C(=O)C2=CN(CC3CC3)C(c3ccc(OC)cc3)=CC2=C(Br)C1=O (configuration not stated)	-3.6%	2.9%	-9.2	?	?
Cc1ccccc1C1CC(=O)Oc2cc(C)c(Cl)c(C)c21 (configuration not stated)	·	·	·	-1.5%	·
O=C(Cc1ccc(Cl)cc1Cl)Nc1cccc(S(=O)(=O)Nc2ccccc2F)c1	-1.9%	-0.5%	4.5	?	1.19µM*
CC(C)n1c(=S)[nH]c2ccccc21	-5.7%	0.9%	-3.1	-8.2%	25.1µM*
O=C(NC1CCCC1)O[C@@H]1C(=O)c2cc(Br)ccc2O[C@H]1c1ccc2c(c1)OCO2	·	·	·	-2.5%	·
Cc1cc(NC(=O)c2ccco2)ccc1NC(=O)c1ccco1	-4.6%	0.0%	5.5	-12.0%	-13.0%
COc1ccc(C2=CC(c3ccco3)n3ncnc3N2)cc1 (configuration not stated)	?	-27.3%	6.2	10.6%	33.6µM*
COc1ccc(C2NC(=S)N3C(c4ccc(OC)cc4)NC(=S)N23)cc1 (configuration not stated)	-5.5%	0.2%	-3.5	-12.9%	8.44µM*
Cc1cccc(CNc2ncnc3ccc(-c4ccoc4)cc23)c1	4.0%	-0.5%	-14.1	20µM*!	·
Cc1cc(C)cc(NC(=O)Cn2cc(C(=O)C3CCCCC3)c3ccccc32)c1	7.08µM*	?	·	-4.2%	·
O=C(O)c1cnn(-c2nc(-c3ccc(Cl)c(Cl)c3)cs2)c1C(F)(F)F	8.6%	0.2%	-6.2	?	26.7µM*
COc1ccc(Cl)c(Cn2cnc3c(cnn3C(C)(C)C)c2=O)c1	·	-2.3%	·	·	·
NC(C(=O)O)c1nn[nH]n1 (configuration not stated)	·	-3.3%	·	7.0%	·
COc1ccc(N(C(C)C(=O)N/N=C/c2ccc(OC)c(OC)c2)S(C)(=O)=O)cc1 (configuration not stated)	-8.2%	0.6%	-3.3	-28.0%	29.9µM*
O=c1c2c([N+](=O)[O-])cc([N+](=O)[O-])cc2sn1-c1ccc(Br)cc1	0.0%	-3.0%	-0.5	25.1µM*	2.67µM*
COc1cc(-c2noc(C3CC(=O)N(c4cc(C)ccc4C)C3)n2)cc(OC)c1OC (configuration not stated)	-2.4%	-0.6%	·	13.0%	·
COc1ccccc1C(=O)NC1(C(F)(F)F)C(=O)NC(C)=C1C#N (configuration not stated)	-5.4%	3.5%	·	5.4%	·
